This note sets out measurements from ChEMBL document CHEMBL1961873, “Compounds: GSK PKIS; Assays: Nanosyn kinase panel” (2012).

For test [1], the target named is Mitogen-activated protein kinase 3 (Homo sapiens) (UniProt P27361). The note with it: at 1 µM.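 Note: values are mean percent inhibition of MAPK3.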
Test [2] has as its target SRSF protein kinase 3 (Homo sapiens) (UniProt Q9UPE1). The note with it: at 0.1 µM.
Test [3] shares this target. The note with it: at 1 µM.
Test [4] concerns the target Mitogen-activated protein kinase 14 (Homo sapiens) (UniProt Q16539). The note with it: at 0.1 µM.
For test [5] the target is unchanged. The note with it: at 1 µM.
The target in test [6] is Mitogen-activated protein kinase 11 (Homo sapiens) (UniProt Q15759). The note with it: at 0.1 µM.
Test [7] shares this target. To be noted: at 1 µM.
Test [8] concerns the target T1, Mitogen-activated protein kinase 13 (Homo sapiens) (UniProt O15264).
T1 sequence (whole entry): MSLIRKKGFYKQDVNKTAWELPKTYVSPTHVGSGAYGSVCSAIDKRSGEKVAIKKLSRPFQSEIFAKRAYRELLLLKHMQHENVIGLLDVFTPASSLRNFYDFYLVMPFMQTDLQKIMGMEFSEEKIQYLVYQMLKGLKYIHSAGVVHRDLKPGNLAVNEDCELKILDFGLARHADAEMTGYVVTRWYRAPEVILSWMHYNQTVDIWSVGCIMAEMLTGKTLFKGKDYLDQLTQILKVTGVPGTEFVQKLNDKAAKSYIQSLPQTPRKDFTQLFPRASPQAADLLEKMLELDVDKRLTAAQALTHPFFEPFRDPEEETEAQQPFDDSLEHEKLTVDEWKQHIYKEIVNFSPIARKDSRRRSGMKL
The note with it: at 0.1 µM.

Test [9] concerns the target T1, Mitogen-activated protein kinase 13 (Homo sapiens). To be noted: at 1 µM.
Test [10] deals with T2, Mitogen-activated protein kinase 12 (Homo sapiens) (UniProt P53778).
T2 sequence (whole entry): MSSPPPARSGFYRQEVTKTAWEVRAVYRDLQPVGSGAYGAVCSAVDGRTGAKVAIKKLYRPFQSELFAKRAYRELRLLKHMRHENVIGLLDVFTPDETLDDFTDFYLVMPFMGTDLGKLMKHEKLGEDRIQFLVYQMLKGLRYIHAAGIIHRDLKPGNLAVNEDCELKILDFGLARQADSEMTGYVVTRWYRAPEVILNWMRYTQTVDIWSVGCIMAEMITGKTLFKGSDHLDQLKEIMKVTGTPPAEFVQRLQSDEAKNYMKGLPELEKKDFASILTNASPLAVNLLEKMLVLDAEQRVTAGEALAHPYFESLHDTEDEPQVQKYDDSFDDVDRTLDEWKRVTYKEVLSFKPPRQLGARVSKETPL
To be noted: at 0.1 µM.

The target of test [11] is T2, Mitogen-activated protein kinase 12 (Homo sapiens). The note with it: at 1 µM.
Test [12] has as its target SRSF protein kinase 1 (Homo sapiens) (UniProt Q96SB4). To be noted: at 0.1 µM.
Test [13] shares this target. The note with it: at 1 µM.
Test [14] has as its target Phosphatidylinositol 4,5-bisphosphate 3-kinase catalytic subunit alpha isoform (Homo sapiens) (UniProt P42336). To be noted: at 0.1 µM.
For test [15] the target is unchanged. The note with it: at 1 µM.
Test [16] has as its target T3, Phosphatidylinositol 4,5-bisphosphate 3-kinase catalytic subunit delta isoform (Homo sapiens) (UniProt O00329).
T3 sequence (whole entry): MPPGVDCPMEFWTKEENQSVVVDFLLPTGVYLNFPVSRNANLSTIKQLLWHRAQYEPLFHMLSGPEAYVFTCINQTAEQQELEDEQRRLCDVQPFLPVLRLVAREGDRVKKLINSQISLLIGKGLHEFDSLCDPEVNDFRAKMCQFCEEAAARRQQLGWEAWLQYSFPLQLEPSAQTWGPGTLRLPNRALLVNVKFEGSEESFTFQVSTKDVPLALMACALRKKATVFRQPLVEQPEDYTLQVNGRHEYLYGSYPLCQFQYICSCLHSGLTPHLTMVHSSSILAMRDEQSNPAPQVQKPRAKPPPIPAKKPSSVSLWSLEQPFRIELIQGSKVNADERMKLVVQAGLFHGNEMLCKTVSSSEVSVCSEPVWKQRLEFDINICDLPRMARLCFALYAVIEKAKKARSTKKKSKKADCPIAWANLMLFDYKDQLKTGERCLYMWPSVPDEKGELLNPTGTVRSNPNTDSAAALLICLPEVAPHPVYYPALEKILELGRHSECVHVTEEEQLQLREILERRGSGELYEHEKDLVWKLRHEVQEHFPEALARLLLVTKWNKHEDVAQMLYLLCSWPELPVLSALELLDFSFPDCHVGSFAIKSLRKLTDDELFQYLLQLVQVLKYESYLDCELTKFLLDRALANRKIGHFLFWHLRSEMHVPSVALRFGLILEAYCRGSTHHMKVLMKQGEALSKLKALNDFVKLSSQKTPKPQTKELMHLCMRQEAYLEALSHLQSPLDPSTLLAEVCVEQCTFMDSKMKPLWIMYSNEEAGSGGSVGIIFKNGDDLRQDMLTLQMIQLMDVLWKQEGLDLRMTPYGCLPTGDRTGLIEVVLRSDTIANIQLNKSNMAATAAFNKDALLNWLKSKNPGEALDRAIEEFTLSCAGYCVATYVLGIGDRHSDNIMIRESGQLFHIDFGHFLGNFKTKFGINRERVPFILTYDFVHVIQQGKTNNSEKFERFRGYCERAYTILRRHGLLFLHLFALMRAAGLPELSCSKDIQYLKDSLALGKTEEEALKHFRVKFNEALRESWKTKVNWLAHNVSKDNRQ
To be noted: at 0.1 µM.

In test [17] the target is T3, Phosphatidylinositol 4,5-bisphosphate 3-kinase catalytic subunit delta isoform (Homo sapiens). To be noted: at 1 µM.
Test [18] deals with Phosphatidylinositol 4-kinase beta (Homo sapiens) (UniProt Q9UBF8). The note with it: at 0.1 µM.
The target is the same in test [19]. To be noted: at 1 µM.
Test [20] concerns the target Sphingosine kinase 1 (Homo sapiens) (UniProt Q9NYA1). To be noted: at 0.1 µM.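 Note: mean percent inhibition of SPHK1 activity, measured within the GSK PKIS screening panel.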

Phosphatidylinositol 4-kinase beta (Homo sapiens), sequence (Q9UBF8 2-816 limits assumed): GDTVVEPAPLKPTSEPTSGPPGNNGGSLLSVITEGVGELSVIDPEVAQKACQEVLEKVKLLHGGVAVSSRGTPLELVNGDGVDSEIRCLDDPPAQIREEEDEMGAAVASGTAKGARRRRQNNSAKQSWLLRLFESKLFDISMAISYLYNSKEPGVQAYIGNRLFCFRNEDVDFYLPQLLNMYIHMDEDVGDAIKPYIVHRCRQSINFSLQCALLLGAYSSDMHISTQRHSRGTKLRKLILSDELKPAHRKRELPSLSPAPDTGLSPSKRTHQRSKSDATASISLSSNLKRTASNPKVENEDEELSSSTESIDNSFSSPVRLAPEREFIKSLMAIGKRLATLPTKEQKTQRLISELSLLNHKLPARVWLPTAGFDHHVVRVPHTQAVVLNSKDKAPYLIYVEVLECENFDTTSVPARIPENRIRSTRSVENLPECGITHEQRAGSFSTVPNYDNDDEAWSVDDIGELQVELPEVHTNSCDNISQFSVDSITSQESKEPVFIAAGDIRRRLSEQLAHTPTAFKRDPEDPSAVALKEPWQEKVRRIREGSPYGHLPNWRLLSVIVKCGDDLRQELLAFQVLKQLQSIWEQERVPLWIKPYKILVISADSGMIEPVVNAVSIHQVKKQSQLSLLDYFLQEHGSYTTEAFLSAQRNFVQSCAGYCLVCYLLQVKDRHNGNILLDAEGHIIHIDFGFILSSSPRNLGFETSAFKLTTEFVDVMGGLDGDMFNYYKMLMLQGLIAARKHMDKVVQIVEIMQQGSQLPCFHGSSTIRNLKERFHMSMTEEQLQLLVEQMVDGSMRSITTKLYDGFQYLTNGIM
SRSF protein kinase 3 (Homo sapiens), sequence (Q9UPE1 whole entry): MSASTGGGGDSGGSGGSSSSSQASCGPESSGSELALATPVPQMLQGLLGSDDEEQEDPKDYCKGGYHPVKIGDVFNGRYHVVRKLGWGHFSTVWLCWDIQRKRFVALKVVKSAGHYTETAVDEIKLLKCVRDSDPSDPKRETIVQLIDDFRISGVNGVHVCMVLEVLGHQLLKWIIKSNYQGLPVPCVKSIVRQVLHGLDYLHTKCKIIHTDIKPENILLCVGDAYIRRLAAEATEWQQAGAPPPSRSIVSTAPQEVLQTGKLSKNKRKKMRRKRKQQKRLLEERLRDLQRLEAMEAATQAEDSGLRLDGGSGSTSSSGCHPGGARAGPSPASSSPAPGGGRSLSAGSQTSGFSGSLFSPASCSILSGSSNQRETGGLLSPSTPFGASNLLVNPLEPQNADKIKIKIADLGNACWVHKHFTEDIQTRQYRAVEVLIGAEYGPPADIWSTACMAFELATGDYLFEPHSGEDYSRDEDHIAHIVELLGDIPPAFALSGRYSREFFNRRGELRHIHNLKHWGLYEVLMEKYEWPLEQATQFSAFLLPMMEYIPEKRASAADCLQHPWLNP
Phosphatidylinositol 4,5-bisphosphate 3-kinase catalytic subunit alpha isoform (Homo sapiens), sequence (P42336 whole entry, canonical isoform): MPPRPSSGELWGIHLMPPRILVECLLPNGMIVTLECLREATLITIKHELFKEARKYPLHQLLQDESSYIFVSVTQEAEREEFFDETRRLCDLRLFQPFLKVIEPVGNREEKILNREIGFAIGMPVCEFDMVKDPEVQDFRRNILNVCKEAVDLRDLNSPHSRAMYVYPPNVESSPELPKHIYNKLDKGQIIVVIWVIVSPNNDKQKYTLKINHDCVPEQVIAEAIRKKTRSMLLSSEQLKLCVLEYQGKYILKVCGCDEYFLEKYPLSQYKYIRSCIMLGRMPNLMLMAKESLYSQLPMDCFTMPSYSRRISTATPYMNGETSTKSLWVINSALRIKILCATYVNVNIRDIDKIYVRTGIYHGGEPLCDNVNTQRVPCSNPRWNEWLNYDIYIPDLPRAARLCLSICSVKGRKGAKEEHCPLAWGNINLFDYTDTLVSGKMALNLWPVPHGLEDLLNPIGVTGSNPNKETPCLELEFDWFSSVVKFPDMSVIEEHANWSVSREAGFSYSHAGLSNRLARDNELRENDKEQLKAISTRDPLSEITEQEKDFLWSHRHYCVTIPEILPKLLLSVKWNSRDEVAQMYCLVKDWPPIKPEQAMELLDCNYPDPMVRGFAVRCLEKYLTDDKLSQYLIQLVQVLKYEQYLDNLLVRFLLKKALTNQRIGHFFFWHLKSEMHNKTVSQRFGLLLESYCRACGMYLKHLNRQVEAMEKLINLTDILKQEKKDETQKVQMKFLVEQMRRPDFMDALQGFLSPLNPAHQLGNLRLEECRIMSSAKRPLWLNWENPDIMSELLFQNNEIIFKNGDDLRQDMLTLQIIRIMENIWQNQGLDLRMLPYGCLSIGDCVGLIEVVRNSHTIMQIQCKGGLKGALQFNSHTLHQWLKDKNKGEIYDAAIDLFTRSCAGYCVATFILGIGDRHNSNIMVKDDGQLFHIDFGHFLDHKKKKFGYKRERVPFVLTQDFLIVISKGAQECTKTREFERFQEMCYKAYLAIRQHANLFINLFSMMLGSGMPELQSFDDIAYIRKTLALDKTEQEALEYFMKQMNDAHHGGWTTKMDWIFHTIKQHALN
Mitogen-activated protein kinase 3 (Homo sapiens), sequence (P27361 whole entry): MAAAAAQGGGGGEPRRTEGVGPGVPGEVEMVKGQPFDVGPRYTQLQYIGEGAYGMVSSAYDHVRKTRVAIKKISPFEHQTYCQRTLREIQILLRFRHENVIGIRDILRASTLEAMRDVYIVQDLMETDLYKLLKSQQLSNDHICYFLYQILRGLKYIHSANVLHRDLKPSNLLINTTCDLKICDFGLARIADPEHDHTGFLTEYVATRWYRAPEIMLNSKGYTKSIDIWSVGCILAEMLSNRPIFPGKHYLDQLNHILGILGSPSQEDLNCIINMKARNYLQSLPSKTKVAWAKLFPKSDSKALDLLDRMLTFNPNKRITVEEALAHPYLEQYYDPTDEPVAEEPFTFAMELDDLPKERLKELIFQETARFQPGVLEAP
Sphingosine kinase 1 (Homo sapiens), sequence (Q9NYA1 whole entry): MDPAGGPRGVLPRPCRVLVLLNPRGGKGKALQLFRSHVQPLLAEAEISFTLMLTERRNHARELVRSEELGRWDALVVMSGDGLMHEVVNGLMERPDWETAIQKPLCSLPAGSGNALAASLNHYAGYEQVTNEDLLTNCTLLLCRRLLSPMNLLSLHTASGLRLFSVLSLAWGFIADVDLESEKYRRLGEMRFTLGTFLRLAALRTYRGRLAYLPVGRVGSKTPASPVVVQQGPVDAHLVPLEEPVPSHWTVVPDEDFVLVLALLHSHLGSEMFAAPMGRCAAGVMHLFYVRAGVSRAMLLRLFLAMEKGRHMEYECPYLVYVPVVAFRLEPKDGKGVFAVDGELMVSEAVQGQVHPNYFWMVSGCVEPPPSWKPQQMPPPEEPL
Mitogen-activated protein kinase 11 (Homo sapiens), sequence (Q15759 whole entry): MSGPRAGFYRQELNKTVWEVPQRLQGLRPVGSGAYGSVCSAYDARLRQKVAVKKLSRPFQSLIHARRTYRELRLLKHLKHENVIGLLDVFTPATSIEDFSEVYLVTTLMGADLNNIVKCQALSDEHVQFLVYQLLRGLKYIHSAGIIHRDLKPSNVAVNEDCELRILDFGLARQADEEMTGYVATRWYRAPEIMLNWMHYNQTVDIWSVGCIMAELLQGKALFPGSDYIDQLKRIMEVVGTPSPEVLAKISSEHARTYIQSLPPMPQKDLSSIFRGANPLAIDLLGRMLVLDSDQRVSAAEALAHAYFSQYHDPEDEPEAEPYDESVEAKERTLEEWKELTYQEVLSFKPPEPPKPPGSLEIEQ
SRSF protein kinase 1 (Homo sapiens), sequence (Q96SB4 whole entry): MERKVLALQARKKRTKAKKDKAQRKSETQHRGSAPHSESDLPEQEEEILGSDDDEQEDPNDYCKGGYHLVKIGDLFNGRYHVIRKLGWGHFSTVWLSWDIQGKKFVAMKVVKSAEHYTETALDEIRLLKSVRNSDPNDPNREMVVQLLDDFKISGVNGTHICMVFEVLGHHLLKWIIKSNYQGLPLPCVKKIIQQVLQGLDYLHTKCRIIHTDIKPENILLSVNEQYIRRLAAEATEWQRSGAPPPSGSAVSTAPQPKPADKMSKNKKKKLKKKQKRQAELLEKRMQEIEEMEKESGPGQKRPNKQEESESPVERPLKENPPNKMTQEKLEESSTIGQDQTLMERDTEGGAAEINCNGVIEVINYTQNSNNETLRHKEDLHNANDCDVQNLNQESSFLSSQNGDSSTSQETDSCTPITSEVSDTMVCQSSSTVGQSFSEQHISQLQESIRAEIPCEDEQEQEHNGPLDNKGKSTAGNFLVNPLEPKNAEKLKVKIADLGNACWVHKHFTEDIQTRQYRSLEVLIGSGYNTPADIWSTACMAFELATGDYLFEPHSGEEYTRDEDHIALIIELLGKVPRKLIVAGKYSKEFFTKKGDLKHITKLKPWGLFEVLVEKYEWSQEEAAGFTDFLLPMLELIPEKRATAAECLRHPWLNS
Mitogen-activated protein kinase 14 (Homo sapiens), sequence (Q16539 whole entry): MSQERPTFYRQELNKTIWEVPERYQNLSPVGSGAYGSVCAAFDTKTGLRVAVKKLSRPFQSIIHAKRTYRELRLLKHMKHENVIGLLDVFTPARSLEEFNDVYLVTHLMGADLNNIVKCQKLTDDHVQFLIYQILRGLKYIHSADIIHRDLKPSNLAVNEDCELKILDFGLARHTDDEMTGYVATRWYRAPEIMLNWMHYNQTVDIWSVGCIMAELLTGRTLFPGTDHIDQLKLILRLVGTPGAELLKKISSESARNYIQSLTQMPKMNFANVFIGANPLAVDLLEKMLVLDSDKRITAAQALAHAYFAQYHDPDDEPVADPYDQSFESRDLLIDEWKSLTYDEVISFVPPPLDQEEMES

For the compound `CCn1c(-c2nonc2N)nc2c(C#CC(C)(C)O)nc(O[C@@H](CN)c3ccccc3)cc21`, the inhibition (usually the change of the read-out against control, counted positive when it falls) was 0.99% in test [1]; -2% in test [2]; -2.07% in test [3]; 1.44% in test [4]; 1.33% in [5]; -1.84% in [6]. In addition, the inhibition is 2.96% in test [7]; 1.2% in [8]; 0.11% in [9]; 1.29% in test [10]; 0.23% in test [11]; -0.59% in [12]. Besides, the inhibition is -3.25% in [13]; -0.44% in test [14]; 0.33% in [15]; 2.44% in [16]; 3.42% in test [17]; 6.5% in [18]. The inhibition in test [19] was 1.86%; in test [20], -1.08%.
In the case of `NS(=O)(=O)c1ccc(-c2ccc3c(NC(=O)C4CC4)n[nH]c3c2)cc1`, the inhibition in test [1] is 1.36%; in test [2], 0.31%; in [3], -1.45%; in test [4], 7.62%; in test [5], 5.94%; in test [6], 2.34%. Moreover, the inhibition in test [7] was -1.13%; in [8], 3.91%; in [9] it was 5.02%; in test [10] it was 0.67%; in test [11] it was 0.58%; in [12], -1.31%. Moreover, the inhibition is -2.21% in [13]; 2.7% in test [14]; 3.32% in test [15]; 3.34% in test [16]; 8.4% in test [17]; -0.87% in [18]. For the same compound, the inhibition in [19] was -1.58%; in test [20], -2.63%.
In the case of `COc1cccc(COc2cc(-n3cnc4ccccc43)sc2C(N)=O)c1`, the inhibition is 3% in test [1]; -1.99% in test [2]; -1.01% in [3]; 1.67% in test [4]; 8.88% in [5]; 1.92% in test [6]. Also, the inhibition in test [7] is 4.36%; in test [8], -0.06%; in test [9], -2.46%; in [10] it was -0.12%; in test [11] it was -0.04%; in [12] it was -3.25%. Besides, the inhibition in test [13] was -2.74%; in test [14], 0.82%; in [15], 1.56%; in [16], 1.62%; in test [17], 3.63%; in test [18], 1.38%. Besides, the inhibition in test [19] is -0.71%; in test [20], 2.22%.
Take `CCn1c(-c2nonc2N)nc2c(C#CCN)ncc(OCCCN)c21`: the inhibition was -0.18% in test [1]; -0.3% in [2]; 3.44% in [3]; 2.31% in test [4]; -5.03% in test [5]; -2.25% in [6]. Further, the inhibition in test [7] is 0.63%; in [8], 2.51%; in test [9] it was -4.32%; in test [10] it was -2.6%; in [11] it was -2.79%; in test [12], 2.33%. The inhibition is 7.14% in [13]; -0.54% in test [14]; -3.54% in test [15]; -2.56% in test [16]; -5.7% in test [17]; 1.34% in test [18]. In addition, the results for the inhibition in test [19] and in [20] were -2.08% and 0.33%, respectively.
Regarding `Nc1nonc1-c1nc2cnccc2n1C1CCCCC1`, the inhibition in test [1] is 2.55%; in test [2], -1.48%; in [3], -1.01%; in test [4] it was -0.43%; in test [5], -3.77%; in test [6] it was -1.77%. Also, the inhibition in test [7] is 0.28%; in test [8] it was -3.11%; in [9], 1.87%; in test [10] it was -0.65%; in test [11], 0.39%; in test [12], 1%. In addition, the inhibition was -0.52% in test [13]; -2.06% in test [14]; -3.54% in test [15]; -1.65% in test [16]; 0.74% in test [17]; 4.2% in test [18]. Besides, the figures for the inhibition in test [19] and in [20] were -2.26% and 0%, respectively.
As to `Fc1ccc(-c2ncn(C3CCNCC3)c2-c2ccnc(Oc3ccccc3)n2)cc1`, the inhibition is 3.04% in test [1]; -3.7% in [2]; -2.18% in test [3]; -1.48% in test [12]; -1.61% in test [13]; 1.53% in test [14]. Besides, the inhibition was 0.06% in test [15]; 0.6% in test [16]; 1.12% in test [17]; 0.91% in test [18]; 2.57% in test [19]; 1.45% in test [20].
On to `Cc1cc(-c2ccco2)cc(C)c1/C=C/c1cncc(-c2nn[nH]n2)c1`, for which the inhibition in test [1] was 1.84%; in test [2], -1.41%; in test [3] it was -1.53%; in test [4] it was 1.46%; in test [5] it was 1.43%; in test [6] it was 3.14%. Moreover, the inhibition in test [7] was 3.31%; in [8], 0.77%; in test [9], -1.04%; in [10], 0.9%; in [11], 1.3%; in test [12] it was -0.96%. Moreover, the inhibition in [13] is -1.7%; in test [14], -0.22%; in test [15], 6.64%; in test [16] it was 0.16%; in test [17], -1.23%; in test [18], -1.26%. Besides, the inhibition in test [19] worked out at 9.03%; in [20] it was 0.73%.
